Bioassay records as filed in PubChem.
In the library only some 0.86% were active in any assay of this set; here they are far more common.
CDC25B-CDK2 inh = human CDC25B-CDK2/CyclinA binding inhibition | HTRF CDC25B-CDK2/CyclinA binding, anti-His/anti-Flag; active compounds read high | z-score (no concentration beside the values) | hit rate 0.72% among 94,000 | AID 1259370; in the data active = z-score above about 3.2
TAR Tat displ = HIV-1 TAR-Tat binding disruption | HIV-1 TAR RNA, Tat peptide displacement FRET; active compounds read high | hit rate 0.6% among 100,000 | z-score (test concentration not listed); active = z-score of 3 or more in at least 2 runs
A number is an active result; i = inactive; nt = no result shown; ! = repeats disagree.

SMILES | CDC25B-CDK2 inh | TAR Tat displ
Cc1c2c(=O)n(-c3nc4ccccc4s3)nc-2cc(O)n1CCc1c[nH]c2ccccc12 | i | 9.2
CCn1nc(-c2ccccn2)nc2c(=O)n(C)c(=O)nc1-2 | i | i
COc1ccc(-c2noc(-c3nnn(-c4ccc(OC)cc4)c3N)n2)cc1 | nt | i
O=C(NCCN1CCN(c2ccccc2)CC1)Nc1ccc(F)cc1F | i | 7.7
FC(F)(F)C(=C(NC(=S)N1CCCCCC1)C(F)(F)C(F)(F)F)C(F)(F)F | 5.7 | nt
CCN1CCN(c2cc(N3CCCCC3)c3c4c(onc24)-c2ccccc2C3=O)CC1 | i | i
O=C1c2ccccc2-c2onc3c(N4CCN(CCO)CC4)cc(NCc4ccco4)c1c23 | i | i
O=C(O)c1cc(O)c2c(c1)C(=O)c1cc(O)cc(O)c1C2=O | nt | 9.5
Cc1cc(Nc2ccc(N3CCN(C)CC3)cc2)nc(C)n1 | 11.5 | i
Cc1ccc2nc(NC3=NCN(C(C)C)CN3)nc(C)c2c1 | 8.12 | i
O=C1CCCc2cc(S(=O)(=O)NCC3CCC(C(=O)NCCC4=CCCCC4)CC3)ccc2N1 (stereo not drawn) | nt | i
COc1ccc(-c2csc(-c3ccc4c(c3)OCO4)n2)cc1 | i | nt
COc1ccc2cc(C(=O)Nc3ccc(F)cc3)sc(=O)c2c1OC | i | i
COC(=O)c1cc2sccc2n1CC(=O)c1ccccc1 | 9.2 | i
COc1ccc(-n2c(=S)[nH]c3sc4c(c3c2=O)CC(C(C)C)OC4)cc1 (stereo not drawn) | i | nt
Cc1ccc(-n2ccnc(NCC3CCCO3)c2=O)cc1C (stereo not drawn) | nt | i
Cc1ccc(-c2csc(-c3cc4c([nH]c3=O)CC(c3ccccc3)CC4=O)n2)cc1 (stereo not drawn) | i | i
O=C(O)c1ccc2c(c1)C1C=CCC1C(c1ccc(F)cc1)N2 (stereo not drawn) | i | 10
CC(C)NC(=O)c1sc(=S)n2c1[nH]c(=O)c1ccc(C(=O)NCCCN3CCCC3=O)cc12 | nt | 8.5
O=C(NCCCN1CCN(c2ccccc2)CC1)Nc1ccc(F)cc1F | i | i
CC(C)(C)c1ccc(C2Nc3cccc4cccc(c34)N2)cc1 | i | 7.08
O=c1cc(CSc2ccc(Cl)cc2)[nH]n1-c1ccccc1 | i | i
O=C1CC(c2nc3ccccc3n2Cc2ccc(F)cc2)CN1Cc1ccccc1 (stereo not drawn) | i | i
Cc1ccc(C)c(/C=C/c2onc(C)c2S(=O)(=O)N2CCCC(C(=O)Nc3cc(C)on3)C2)c1 (stereo not drawn) | nt | i
CN1CCC(O)(C2CCN3Cc4ccccc4N=C23)CC1 (stereo not drawn) | nt | i
SMILES | CDC25B-CDK2 inh | TAR Tat displ
O=C(CN1C(=O)CSc2ccc(S(=O)(=O)N3CCOCC3)cc21)NCCCN1CCCC1=O | nt | i
CCOC(=O)C1=C(C(=O)OCC)SC(=C2C(=S)C(C)(C)Nc3cc(C)ccc32)S1 | 16.9 | i
CCSc1nc2c(c(=O)[nH]1)C(c1cccc(O)c1)CC(=O)N2 (stereo not drawn) | i | i
CCc1ccc(-c2nc(C(N)=O)c3[nH]c(=O)n(CC4CCCO4)c3n2)cc1 (stereo not drawn) | nt | i
Cc1ccc(S(=O)(=O)c2cn(C)c3cc(N4CCCCC4)c(F)cc3c2=O)cc1C | nt | i
COc1ccc(OC)c(NC(=O)NC(C)c2c(-n3cccc3)sc3c2CCCC3)c1 (stereo not drawn) | i | i
CN(C)CCNc1oc(-c2ccc(S(=O)(=O)N3CCc4ccccc4C3)cc2)nc1C#N | i | i
O=c1cc(-c2ccccc2)oc2c(O)c(O)ccc12 | i | 19
CCOCCCNc1nc2c(S(=O)(=O)c3ccccc3)nnn2c2ccccc12 | i | 11.2
O=C(O)CCC(=O)NCC(=O)c1ccc(F)cc1 | i | nt
Cc1ccc2cc(NC(=O)C3CC(=O)N(Cc4ccc(F)cc4)C3)ccc2n1 (stereo not drawn) | 6.57 | nt
CC(=O)Oc1cc2c(C(=O)N3CCCC3)c(C)oc2c2ccccc12 | i | i
O=C(Cc1ccc(Cl)cc1)NCc1nc(-c2ccc3c(c2)ncn3C2CCCC2)no1 | nt | i
Cc1cc(NC(=O)c2cc3c(=O)n4cccc(C)c4nc3n2C)ccc1Br | nt | i
COC(=O)C1=C(C(=O)OC)SC(=C2C(=S)C(C)(C)Nc3cc(C)ccc32)S1 | 13 | i
CCCOc1ccc(C2C3=C(CC(C)(C)CC3=O)NC3=C2C(=O)CC(C)(C)C3)cc1 | 16 | i
O=C(CN1C(=O)C2(OCCO2)c2cc(Br)ccc21)c1ccccc1C(F)(F)F | i | nt
Cc1csc(NC(=O)CSc2nc(=O)n(CCN3CCOCC3)c3c2CCCC3)n1 | nt | i
CN(Cc1ccccc1)C(=O)CSc1nc(-c2ccc3c(c2)OCO3)nc2cc(=O)[nH]n12 | nt | 26.1
O=C(Nc1nc(-c2ccc3c(c2)OCO3)cs1)c1ccc2c(c1)OCCO2 | nt | i
O=C(O)c1ccc2nc(-c3ccccc3)c(-c3ccccc3)nc2c1 | i | i
C(#Cc1ccccc1)CNCCc1c[nH]c2ccccc12 | i | i
O=c1cc(CSc2nc3ccccc3s2)[nH]c2[nH]n(-c3ccccc3)c(=O)c12 | i | 6.2
O=C1C[C@@H](c2ccc(O)cc2)Oc2cc(O[C@@H]3O[C@H](CO)[C@@H](O)[C@H](O)[C@H]3O)cc(O)c21 | nt | i
CC(C)(C)c1nnc2sc(-c3ccc(Cl)cc3)nn12 | i | i
SMILES | CDC25B-CDK2 inh | TAR Tat displ
COc1ccc(-n2nc3ccc(N)cc3n2)cc1Cl | i | 16
Cc1nc2c(c(C)c1CCC(=O)NCC1CCN(C3CCCC3)C1)c(=O)n(C)c(=O)n2C (stereo not drawn) | i | i
COc1ccc2cc(C(=O)Nc3ccc(Cl)cc3)sc(=O)c2c1OC | i | 6.36
CCn1c(SCC(=O)Nc2nc3ccccc3s2)nnc1-c1cc2ccccc2o1 | nt | i
CC1CCN(c2cc(C(=O)O)c3cc(N)ccc3n2)CC1 | nt | i
CCOCCCNc1ncc2c(n1)CC(c1ccco1)CC2=O (stereo not drawn) | i | nt
CCN1CCc2nc(NC(=O)c3sc4ccccc4c3Cl)sc2C1 | nt | i
O=C(COc1ccccc1)Nc1nn2c(-c3ccco3)nnc2s1 | i | 31.6
COc1ccc2oc(=O)c(-c3csc(Nc4ccccc4)n3)cc2c1 | i | nt
COc1ccc(CN2CSC3=C(C#N)C(c4ccc(Cl)cc4)CC(=O)N3C2)cc1 (stereo not drawn) | 3.8 | i
COc1cccc(-c2n[nH]c3c2C(c2cccc(F)c2)NC3=O)c1 (stereo not drawn) | i | i
CN1C(=O)C(C)(C)c2cc(S(=O)(=O)NCCCN3CCCc4ccccc43)ccc21 | nt | i
CCOC(=O)C1CCN(c2cc(NCc3ccco3)c3c4c(onc24)-c2ccccc2C3=O)CC1 | 15 | i
CCN(CC)c1ccc(NC(=O)CCc2c(C)nc3c4c(C)cc(C)nc4nn3c2C)c(C)c1 | i | 6.4
COC(=O)c1ccc(-c2ccco2)n1CC(=O)NCCCN1CCCCC1 | nt | i
Cn1c(C(=O)Nc2ccc(S(N)(=O)=O)cc2)cc2c(=O)n3ccccc3nc21 | nt | 26.6
O=C(c1ccccc1)N1c2ncnn2C2(CCCCC2)[C@@H]2CCCC[C@@H]21 | i | i
CCc1cc(C2CCCN2C(=O)Cn2cc(Cl)cn2)on1 (stereo not drawn) | nt | i
Cc1cccc(N2CCN(c3cc(C(=O)O)c4cc(N)ccc4n3)CC2C)c1 (stereo not drawn) | nt | 6.5
O=C(CN1C(=O)c2cccnc2Sc2ccccc21)NCCN1CCCC1 | nt | i
O=C1CN(Cc2ccccc2F)S(=O)(=O)c2ccccc2N1Cc1ccccc1 | nt | 9.39
CC(C)CNC(=O)CN1c2ccccc2NC2=C(C(=O)CC(C)(C)C2)C1c1cccs1 (stereo not drawn) | nt | i
COc1ccccc1C1Nc2cccc3cccc(c23)N1 | i | i
Cc1ccc2c(=O)c(C(=O)c3ccc(F)cc3)c[nH]c2n1 | nt | i
Cc1ncc(CO)c2c1Oc1nc(-c3ccc(F)cc3)[nH]c(=O)c1C2 | i | i
CNC(=O)c1nc(N2CCCCC2)sc1N | i | i
Nc1ncccc1NC(=O)CCC(=O)O | 14.4 | i
